Measurements published in PubChem BioAssay AID1159580 (chemical genetic matrix, 2015).
Out of some 5,500 compounds screened, about 2,000 (36%) were called active. Another 18% or so got no clear call; they are omitted. No stated cut-off is given here; in the data, active means normalized growth mostly below about 0.91 (no sharp cut-off); inconclusive means no clear call, values can overlap the other calls; inactive means mostly above about 0.92. Some of the results follow.

Assay: chemical genetic growth profiling, strain panel (AID 1159580);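 further: tested at 20 µM; growth read once vehicle control cultures reached saturation at 30 °C; 1 = growth at the plate median or of vehicle wells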
Details: growth OD

Measured: normalized growth

O=[N+]([O-])/N=C1/NCCN1Cc1ccc(Cl)cc1
inactive: S. cerevisiae deletion strains, locus YAL013W, strain DEP1, stronger effect = lower value 0.994 | S. cerevisiae deletion strains, locus YBR021W, strain FUR4, stronger effect = lower value 0.992 | S. cerevisiae deletion strains, locus YBR229C, strain ROT2, stronger effect = lower value 0.968 | S. cerevisiae deletion strains, locus YCL029C, strain bik1, stronger effect = lower value 0.99 | S. cerevisiae deletion strains, locus YDL035C, strain GPR1, stronger effect = lower value 0.988 | S. cerevisiae deletion strains, locus YDL074C, strain BRE1, stronger effect = lower value 1.05 | S. cerevisiae deletion strains, locus YDL101C, strain DUN1, stronger effect = lower value 0.993 | S. cerevisiae deletion strains, locus YDL134C, strain PPH21, stronger effect = lower value 0.984 | S. cerevisiae deletion strains, locus YDL185W, strain tfp1, stronger effect = lower value 0.986 | S. cerevisiae deletion strains, locus YDL192W, strain arf1, stronger effect = lower value 0.993 | S. cerevisiae deletion strains, locus YDR101C, strain arx1, stronger effect = lower value 0.998 | S. cerevisiae deletion strains, locus YDR150W, strain NUM1, stronger effect = lower value 1 | S. cerevisiae deletion strains, locus YDR162C, strain NBP2, stronger effect = lower value 1.02 | S. cerevisiae deletion strains, locus YDR318W, strain mcm21, stronger effect = lower value 0.984 | S. cerevisiae deletion strains, locus YDR388W, stronger effect = lower value 0.994 | S. cerevisiae deletion strains, locus YDR502C, strain sam2, stronger effect = lower value 0.988 | S. cerevisiae deletion strains, locus YEL061C, strain CIN8, stronger effect = lower value 0.989 | S. cerevisiae deletion strains, locus YER110C, stronger effect = lower value 0.986 | S. cerevisiae deletion strains, locus YER155C, strain BEM2, stronger effect = lower value 1 | S. cerevisiae deletion strains, locus YER167W, strain BCK2, stronger effect = lower value 0.988 | S. cerevisiae deletion strains, locus YGL078C, strain dbp3, stronger effect = lower value 0.995 | S. cerevisiae deletion strains, locus YGL086W, strain mad1, stronger effect = lower value 0.979 | S. cerevisiae deletion strains, locus YGL248W, strain PDE1, stronger effect = lower value 0.979 | S. cerevisiae deletion strains, locus YGR078C, strain PAC10, stronger effect = lower value 1.02 | S. cerevisiae deletion strains, locus YGR135W, strain pre9, stronger effect = lower value 0.992 | S. cerevisiae deletion strains, locus YGR229C, strain SMI1, stronger effect = lower value 1 | S. cerevisiae deletion strains, locus YGR252W, strain gcn5, stronger effect = lower value 0.989 | S. cerevisiae deletion strains, locus YHR030C, strain SLT2, stronger effect = lower value 0.963 | S. cerevisiae deletion strains, locus YHR079C, strain IRE1 (second series), stronger effect = lower value 0.987 | S. cerevisiae deletion strains, locus YHR094C, strain hxt1, stronger effect = lower value 0.996 | S. cerevisiae deletion strains, locus YHR129C, strain ARP1, stronger effect = lower value 0.994 | S. cerevisiae deletion strains, locus YHR200W, strain rpn10, stronger effect = lower value 0.988 | S. cerevisiae deletion strains, locus YIL066C, strain RNR3, stronger effect = lower value 0.985 | S. cerevisiae deletion strains, locus YIL073C, strain SPO22, stronger effect = lower value 0.995 | S. cerevisiae deletion strains, locus YIL125W, strain kgd1, stronger effect = lower value 0.993 | S. cerevisiae deletion strains, locus YIR030C, strain dcg1, stronger effect = lower value 0.988 | S. cerevisiae deletion strains, locus YJL095W, strain BCK1, stronger effect = lower value 1.01 | S. cerevisiae deletion strains, locus YJL134W, strain LCB3, stronger effect = lower value 0.987 | S. cerevisiae deletion strains, locus YJL168C, strain set2, stronger effect = lower value 0.992 | S. cerevisiae deletion strains, locus YJL187C, strain SWE1 (second series), stronger effect = lower value 0.985 | S. cerevisiae deletion strains, locus YJR043C, strain POL32, stronger effect = lower value 1 | S. cerevisiae deletion strains, locus YJR075W, strain HOC1, stronger effect = lower value 0.998 | S. cerevisiae deletion strains, locus YKL009W, strain mrt4, stronger effect = lower value 1.01 | S. cerevisiae deletion strains, locus YKL068W, stronger effect = lower value 0.991 | S. cerevisiae deletion strains, locus YKL085W, strain MDH1 (second series), stronger effect = lower value 0.989 | S. cerevisiae deletion strains, locus YKL085W, strain MDH1, stronger effect = lower value 0.989 | S. cerevisiae deletion strains, locus YKL190W, strain CNB1, stronger effect = lower value 0.997 | S. cerevisiae deletion strains, locus YKR001C, strain vps1, stronger effect = lower value 0.983 | S. cerevisiae deletion strains, locus YLR039C, strain RIC1, stronger effect = lower value 1.01 | S. cerevisiae deletion strains, locus YLR058C, strain SHM2, stronger effect = lower value 0.986 | S. cerevisiae deletion strains, locus YLR102C, strain apc9, stronger effect = lower value 0.996 | S. cerevisiae deletion strains, locus YLR262C, strain YPT6, stronger effect = lower value 1.02 | S. cerevisiae deletion strains, locus YLR268W, strain sec22, stronger effect = lower value 0.995 | S. cerevisiae deletion strains, locus YLR330W, strain CHS5, stronger effect = lower value 0.988 | S. cerevisiae deletion strains, locus YLR342W, strain FKS1 (second series), stronger effect = lower value 0.965 | S. cerevisiae deletion strains, locus YLR371W, strain rom2, stronger effect = lower value 0.987 | S. cerevisiae deletion strains, locus YLR418C, strain cdc73, stronger effect = lower value 1 | S. cerevisiae deletion strains, locus YML016C, strain PPZ1, stronger effect = lower value 0.999 | S. cerevisiae deletion strains, locus YML032C, strain rad52, stronger effect = lower value 0.98 | S. cerevisiae deletion strains, locus YML124C, strain tub3, stronger effect = lower value 0.985 | S. cerevisiae deletion strains, locus YMR078C, strain ctf18, stronger effect = lower value 0.981 | S. cerevisiae deletion strains, locus YMR223W, strain ubp8, stronger effect = lower value 0.993 | S. cerevisiae deletion strains, locus YMR263W, strain SAP30, stronger effect = lower value 1 | S. cerevisiae deletion strains, locus YMR307W, strain GAS1, stronger effect = lower value 1.03 | S. cerevisiae deletion strains, locus YNL067W, strain RPL9B, stronger effect = lower value 1.01 | S. cerevisiae deletion strains, locus YNL128W, strain TEP1, stronger effect = lower value 0.989 | S. cerevisiae deletion strains, locus YNL153C, strain GIM3, stronger effect = lower value 1 | S. cerevisiae deletion strains, locus YNL233W, strain BNI4, stronger effect = lower value 1 | S. cerevisiae deletion strains, locus YNL250W, strain rad50, stronger effect = lower value 0.987 | S. cerevisiae deletion strains, locus YNL271C, strain bni1, stronger effect = lower value 0.992 | S. cerevisiae deletion strains, locus YNL298W, strain CLA4, stronger effect = lower value 0.989 | S. cerevisiae deletion strains, locus YNL307C, strain MCK1, stronger effect = lower value 0.992 | S. cerevisiae deletion strains, locus YNL322C, strain KRE1, stronger effect = lower value 0.992 | S. cerevisiae deletion strains, locus YNR052C, strain pop2, stronger effect = lower value 0.975 | S. cerevisiae deletion strains, locus YOL006C, strain TOP1, stronger effect = lower value 1.03 | S. cerevisiae deletion strains, locus YOL012C, strain htz1 0.909 | S. cerevisiae deletion strains, locus YOL147C, strain pex11, stronger effect = lower value 0.991 | S. cerevisiae deletion strains, locus YOR061W, strain CKA2, stronger effect = lower value 0.992 | S. cerevisiae deletion strains, locus YOR069W, strain VPS5, stronger effect = lower value 0.97 | S. cerevisiae deletion strains, locus YOR136W, strain idh2, stronger effect = lower value 0.992 | S. cerevisiae deletion strains, locus YOR144C, strain elg1, stronger effect = lower value 0.994 | S. cerevisiae deletion strains, locus YOR184W, strain ser1, stronger effect = lower value 0.998 | S. cerevisiae deletion strains, locus YOR316C, strain cot1, stronger effect = lower value 0.989 | S. cerevisiae deletion strains, locus YPL055C, strain LGE1, stronger effect = lower value 1.03 | S. cerevisiae deletion strains, locus YPL241C, strain CIN2, stronger effect = lower value 0.997 | S. cerevisiae deletion strains, locus YPR119W, strain clb2, stronger effect = lower value 0.987 | S. cerevisiae deletion strains, locus YPR141C, strain kar3, stronger effect = lower value 0.988 | S. cerevisiae deletion strains, locus YPR163C, strain tif3, stronger effect = lower value 0.982 | S. cerevisiae deletion strains, locus YPR167C, strain met16, stronger effect = lower value 0.996 | S. cerevisiae deletion strains, strain wtn01, stronger effect = lower value 0.983 | S. cerevisiae strains, strain wild type, stronger effect = lower value 0.989
